In ChEMBL document CHEMBL2218924, “A broad activity screen in support of a chemogenomic map for kinase signalling research and drug discovery” (Biochem J, 2013) one finds residual activity data, which are given here for 18 compounds.

Assay [1] concerns the target Death-associated protein kinase 1 (Homo sapiens) (UniProt P53355). The settings on record: at 10 µM.
Assay [2] has as its target Death-associated protein kinase 2 (Homo sapiens) (UniProt Q9UIK4). Conditions: at 1 µM.
In assay [3] the target is T1, Serine/threonine-protein kinase DCLK2 (Homo sapiens) (UniProt Q8N568).
T1 sequence (whole entry): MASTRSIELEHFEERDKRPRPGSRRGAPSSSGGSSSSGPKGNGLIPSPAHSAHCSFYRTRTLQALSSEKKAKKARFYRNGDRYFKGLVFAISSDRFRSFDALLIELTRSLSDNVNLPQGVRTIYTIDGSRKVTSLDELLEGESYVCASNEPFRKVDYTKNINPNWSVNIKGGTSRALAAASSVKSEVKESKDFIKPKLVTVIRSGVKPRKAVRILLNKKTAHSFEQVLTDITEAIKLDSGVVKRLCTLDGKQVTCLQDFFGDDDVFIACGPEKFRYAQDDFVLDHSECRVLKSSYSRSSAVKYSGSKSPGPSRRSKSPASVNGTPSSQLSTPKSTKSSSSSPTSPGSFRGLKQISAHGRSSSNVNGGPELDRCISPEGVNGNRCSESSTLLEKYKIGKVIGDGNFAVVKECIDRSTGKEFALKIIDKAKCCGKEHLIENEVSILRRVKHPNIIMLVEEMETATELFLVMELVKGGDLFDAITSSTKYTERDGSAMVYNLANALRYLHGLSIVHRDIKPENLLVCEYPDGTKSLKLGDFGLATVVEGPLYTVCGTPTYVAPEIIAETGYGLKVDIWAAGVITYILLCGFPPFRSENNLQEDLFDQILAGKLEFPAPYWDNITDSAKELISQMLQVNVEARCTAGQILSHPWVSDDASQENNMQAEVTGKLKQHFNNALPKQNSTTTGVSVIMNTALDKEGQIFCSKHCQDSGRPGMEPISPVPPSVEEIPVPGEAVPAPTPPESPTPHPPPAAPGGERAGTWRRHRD
The settings on record: at 1 µM.

The target in assay [4] is T1, Serine/threonine-protein kinase DCLK2 (Homo sapiens). Conditions: at 10 µM.
The target of assay [5] is T2, Discoidin domain-containing receptor 2 (Homo sapiens) (UniProt Q16832).
T2 sequence (whole entry): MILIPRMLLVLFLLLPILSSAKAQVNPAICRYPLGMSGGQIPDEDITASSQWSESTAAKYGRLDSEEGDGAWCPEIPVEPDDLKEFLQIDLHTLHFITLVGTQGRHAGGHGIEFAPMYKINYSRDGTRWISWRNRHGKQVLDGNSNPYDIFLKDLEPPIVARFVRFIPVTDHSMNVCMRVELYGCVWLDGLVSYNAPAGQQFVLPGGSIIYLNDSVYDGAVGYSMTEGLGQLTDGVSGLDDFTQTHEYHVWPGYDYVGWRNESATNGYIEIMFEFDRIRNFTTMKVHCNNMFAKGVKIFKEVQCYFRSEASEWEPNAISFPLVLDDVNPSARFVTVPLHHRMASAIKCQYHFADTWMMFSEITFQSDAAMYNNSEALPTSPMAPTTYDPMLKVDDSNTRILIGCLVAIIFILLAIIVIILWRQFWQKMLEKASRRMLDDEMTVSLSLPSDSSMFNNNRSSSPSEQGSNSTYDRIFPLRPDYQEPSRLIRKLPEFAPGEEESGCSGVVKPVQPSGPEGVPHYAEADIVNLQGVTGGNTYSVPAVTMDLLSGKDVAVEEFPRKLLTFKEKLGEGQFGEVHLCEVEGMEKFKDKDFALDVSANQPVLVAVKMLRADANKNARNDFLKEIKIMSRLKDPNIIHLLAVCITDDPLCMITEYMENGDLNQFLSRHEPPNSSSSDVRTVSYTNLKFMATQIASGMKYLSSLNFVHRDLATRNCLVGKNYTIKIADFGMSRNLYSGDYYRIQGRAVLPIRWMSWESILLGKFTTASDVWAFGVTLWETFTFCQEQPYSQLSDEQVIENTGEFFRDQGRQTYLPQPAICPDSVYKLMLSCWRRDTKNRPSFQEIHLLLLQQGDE
The settings on record: at 1 µM.

Assay [6] addresses T2, Discoidin domain-containing receptor 2 (Homo sapiens). Conditions: at 10 µM.
Assay [7] concerns the target T3, Myotonin-protein kinase (Homo sapiens) (UniProt Q09013).
T3 sequence (whole entry): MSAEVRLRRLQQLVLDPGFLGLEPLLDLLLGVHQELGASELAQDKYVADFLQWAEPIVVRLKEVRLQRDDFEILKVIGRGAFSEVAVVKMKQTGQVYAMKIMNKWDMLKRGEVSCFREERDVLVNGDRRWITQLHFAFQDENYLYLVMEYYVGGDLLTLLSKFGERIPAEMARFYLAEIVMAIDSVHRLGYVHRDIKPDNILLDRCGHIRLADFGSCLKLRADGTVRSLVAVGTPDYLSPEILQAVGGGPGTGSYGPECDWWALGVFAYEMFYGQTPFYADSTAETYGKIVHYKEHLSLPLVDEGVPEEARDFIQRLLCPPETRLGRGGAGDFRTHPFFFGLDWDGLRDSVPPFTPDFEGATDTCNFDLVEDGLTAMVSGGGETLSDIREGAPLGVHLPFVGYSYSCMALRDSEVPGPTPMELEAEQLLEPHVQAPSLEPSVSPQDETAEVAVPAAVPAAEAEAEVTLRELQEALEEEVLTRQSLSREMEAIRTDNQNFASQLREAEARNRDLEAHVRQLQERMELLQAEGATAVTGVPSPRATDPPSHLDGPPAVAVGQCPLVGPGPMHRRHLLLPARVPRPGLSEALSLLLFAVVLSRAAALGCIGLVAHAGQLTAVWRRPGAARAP
Conditions: at 1 µM.

Assay [8] deals with T3, Myotonin-protein kinase (Homo sapiens). The settings on record: at 10 µM.
In assay [9] the target is T4, Serine/threonine-protein kinase 17A (Homo sapiens) (UniProt Q9UEE5).
T4 sequence (whole entry): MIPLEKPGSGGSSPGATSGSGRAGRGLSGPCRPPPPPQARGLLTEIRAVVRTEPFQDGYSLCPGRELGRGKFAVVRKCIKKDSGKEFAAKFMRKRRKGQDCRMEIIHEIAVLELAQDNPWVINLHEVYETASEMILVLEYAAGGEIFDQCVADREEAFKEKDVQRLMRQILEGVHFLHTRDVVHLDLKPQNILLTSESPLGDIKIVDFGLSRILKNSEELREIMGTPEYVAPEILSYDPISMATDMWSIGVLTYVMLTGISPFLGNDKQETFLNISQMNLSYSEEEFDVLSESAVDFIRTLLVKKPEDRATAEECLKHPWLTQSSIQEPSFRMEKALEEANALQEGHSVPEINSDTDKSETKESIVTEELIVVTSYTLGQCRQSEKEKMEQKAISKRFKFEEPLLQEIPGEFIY
Conditions: at 1 µM.

In assay [10] the target is Death-associated protein kinase 2 (Homo sapiens) (UniProt Q9UIK4). Conditions: at 10 µM.
Chain of Death-associated protein kinase 2 (Homo sapiens) (Q9UIK4 whole entry, looked up): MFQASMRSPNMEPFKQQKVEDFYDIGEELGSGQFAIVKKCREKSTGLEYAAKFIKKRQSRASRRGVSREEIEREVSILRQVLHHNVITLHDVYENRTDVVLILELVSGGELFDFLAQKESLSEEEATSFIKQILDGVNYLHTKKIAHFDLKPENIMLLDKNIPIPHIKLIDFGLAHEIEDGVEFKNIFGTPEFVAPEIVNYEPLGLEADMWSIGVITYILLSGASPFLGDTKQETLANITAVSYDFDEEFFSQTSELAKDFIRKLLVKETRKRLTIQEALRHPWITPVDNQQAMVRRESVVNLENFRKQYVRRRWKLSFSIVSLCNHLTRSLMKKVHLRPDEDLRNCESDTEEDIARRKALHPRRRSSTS

Chain of Death-associated protein kinase 1 (Homo sapiens) (P53355 whole entry, looked up): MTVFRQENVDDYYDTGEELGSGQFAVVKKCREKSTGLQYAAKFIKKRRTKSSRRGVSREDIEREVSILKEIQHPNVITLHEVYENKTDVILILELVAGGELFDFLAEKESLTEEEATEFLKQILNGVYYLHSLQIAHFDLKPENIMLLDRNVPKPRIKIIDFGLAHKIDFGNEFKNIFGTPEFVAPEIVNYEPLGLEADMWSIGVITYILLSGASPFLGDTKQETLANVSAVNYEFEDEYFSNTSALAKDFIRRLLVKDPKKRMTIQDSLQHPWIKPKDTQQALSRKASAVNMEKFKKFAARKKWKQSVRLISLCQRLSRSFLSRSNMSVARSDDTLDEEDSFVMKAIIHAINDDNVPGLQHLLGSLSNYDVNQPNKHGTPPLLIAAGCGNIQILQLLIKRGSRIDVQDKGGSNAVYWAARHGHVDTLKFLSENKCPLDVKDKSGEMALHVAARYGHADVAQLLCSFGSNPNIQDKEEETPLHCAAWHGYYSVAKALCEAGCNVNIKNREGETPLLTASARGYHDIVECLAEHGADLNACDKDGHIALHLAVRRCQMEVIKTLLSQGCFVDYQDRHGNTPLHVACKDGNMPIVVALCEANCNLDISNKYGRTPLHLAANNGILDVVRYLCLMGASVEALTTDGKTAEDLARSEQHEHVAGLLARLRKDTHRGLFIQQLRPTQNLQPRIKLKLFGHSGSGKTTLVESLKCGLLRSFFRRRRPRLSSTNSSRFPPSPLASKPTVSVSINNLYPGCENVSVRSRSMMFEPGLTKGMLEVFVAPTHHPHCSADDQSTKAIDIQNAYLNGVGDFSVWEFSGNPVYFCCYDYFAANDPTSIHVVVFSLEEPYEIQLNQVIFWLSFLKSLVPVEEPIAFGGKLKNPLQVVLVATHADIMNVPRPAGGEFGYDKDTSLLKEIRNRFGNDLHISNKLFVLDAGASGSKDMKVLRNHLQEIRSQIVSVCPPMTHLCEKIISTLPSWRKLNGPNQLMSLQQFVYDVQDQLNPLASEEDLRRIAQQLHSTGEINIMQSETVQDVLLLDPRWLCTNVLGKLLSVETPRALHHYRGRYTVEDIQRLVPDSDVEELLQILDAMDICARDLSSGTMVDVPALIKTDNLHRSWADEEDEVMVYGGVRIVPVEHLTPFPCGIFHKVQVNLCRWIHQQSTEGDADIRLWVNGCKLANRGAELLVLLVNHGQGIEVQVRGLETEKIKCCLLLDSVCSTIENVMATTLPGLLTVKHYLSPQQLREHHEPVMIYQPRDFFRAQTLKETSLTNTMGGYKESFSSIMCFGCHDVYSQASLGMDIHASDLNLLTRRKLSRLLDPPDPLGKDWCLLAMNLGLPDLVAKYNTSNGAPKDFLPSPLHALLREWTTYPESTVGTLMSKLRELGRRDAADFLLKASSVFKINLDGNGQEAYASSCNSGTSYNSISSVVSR

For `Cc1nc(-c2ccccc2)c(-c2ccncc2)o1`, the residual activity – broadly, the signal under treatment as a percentage of the control signal – in [1] was 95%; in [2] it was 99%; in assay [3], 124%; in assay [4], 113%; in assay [5], 50%; in assay [6], 36%. Also, the residual activity in assay [7] amounted to 104%; in [8], 102%; in assay [9], 120%.

Turning to `c1ccc2c(-c3ccncc3)c[nH]c2c1`, the residual activity in assay [1] came out at 91%; in assay [2], 100%; in assay [3], 75%; in [4] it was 98%; in assay [6], 97%; in assay [7], 147%. Besides, the values for the residual activity in assay [8] and in assay [9] were 132% and 102%, respectively.

For the compound `O=C1NC(=O)c2c1c1c3ccccc3[nH]c1c1[nH]c3cc(Br)ccc3c21`, the residual activity in assay [1] was 92%; in assay [2] it was 98%; in assay [10] it was 71%; in assay [3], 83%; in assay [4], 96%; in assay [5], 101%. Further, the residual activity in assay [6] came out at 98%; in [7] it was 115%; in [8] it was 97%; in assay [9], 67%.

Consider `N#CC(C#N)=C(N)/C(C#N)=C/c1ccc(O)cc1`, for which the residual activity came out at 92% in assay [1]; 99% in assay [2]; 97% in [10]; 94% in [3]; 47% in [4]; 116% in assay [5]. In addition, the residual activity came to 97% in assay [6], 148% in assay [8] and 91% in assay [9].

In the case of `c1ccc(-c2n[nH]cc2-c2ccnc3ccccc23)nc1`, the residual activity in [1] came to 88%; in assay [2], 103%; in [4] it was 101%; in assay [5], 102%; in assay [6], 98%; in assay [7], 127%. The residual activity in assay [8] came to 140%.

On to `CCOc1cc2ncnc(Nc3cccc(Br)c3)c2cc1OCC`, for which the residual activity was 85% in assay [1]; 105% in assay [2]; 102% in [10]; 84% in [3]; 66% in assay [4]; 93% in [5]. In addition, the residual activity in assay [6] turned out to be 66%; in assay [7], 109%; in assay [8] it was 135%; in [9], 113%.

As to `Cc1cc(Nc2nc(-c3ccccc3)nc3ccccc23)n[nH]1`, the residual activity in assay [1] is 17%; in assay [2], 56%; in assay [10] it was 11%; in [3] it was 99%; in [4] it was 69%; in assay [5], 71%. For the same compound, the residual activity in assay [6] stood at 41%; in assay [7], 111%; in assay [8], 79%; in assay [9] it was 42%.

For the compound `CO[C@@H]1[C@H](N(C)C(=O)c2ccccc2)C[C@H]2O[C@]1(C)n1c3ccccc3c3c4c(c5c6ccccc6n2c5c31)C(=O)NC4`, the residual activity in assay [1] is 72%; in assay [2] it was 71%; in assay [10], 54%; in assay [3] it was 75%; in assay [4], 38%; in assay [5], 106%. Further, the residual activity in [6] was determined as 69%; in assay [8] it was 90%; in assay [9], 16%.

For the compound `c1ccc(-c2n[nH]c3c2oc2ccccc23)cc1`, the residual activity was 98% in assay [1]; 82% in assay [3]; 74% in [4]; 146% in [7]; 121% in assay [8]; 43% in assay [9].

As for `Cc1cccc(-c2[nH]c(C(C)(C)C)nc2-c2ccc3c(c2)OCO3)n1`, the residual activity turned out to be 77% in assay [1]; 86% in assay [3]; 99% in assay [4]; 98% in assay [6]; 145% in [7]; 143% in [8].

For `COc1cc2ncnc(Nc3ccc(O)c(Br)c3)c2cc1OC`, the residual activity in assay [1] is 76%; in assay [10], 77%; in assay [3], 73%; in assay [4], 96%; in assay [5], 90%; in assay [6], 55%. For the same compound, the values for the residual activity in assay [7], in [8] and in assay [9] were 105%, 116% and 77%, respectively.

For `CCC(=O)Nc1ccc2ncnc(Nc3cccc(Br)c3)c2c1`, the residual activity was determined as 93% in assay [1]; 98% in [2]; 107% in [10]; 79% in assay [3]; 100% in [4]; 92% in assay [5]. The residual activity in [6] was determined as 82%; in assay [7] it was 112%; in assay [8], 118%; in assay [9] it was 95%.

In the case of `Cc1cc2ncc(-c3ccccc3)nc2cc1C`, the residual activity in [1] worked out at 88%; in assay [2] it was 99%; in assay [3] it was 95%; in assay [4], 67%; in assay [5], 102%; in assay [6], 90%. For the same compound, the results for the residual activity in assay [7], in assay [8] and in [9] were 97%, 135% and 70%, respectively.

For `O=C1Nc2ccc(Br)cc2/C1=C\c1cc2c([nH]1)CCCC2`, the residual activity worked out at 110% in assay [5], 115% in [7], 130% in assay [8] and 48% in assay [9].

As for `Nc1n[nH]c2nnc(-c3c(-c4ccccc4)nn4ccccc34)cc12`, the residual activity in [1] turned out to be 88%; in assay [2], 95%; in assay [10], 99%; in assay [3], 128%; in assay [4], 75%; in assay [5] it was 94%. Moreover, the residual activity in assay [6] turned out to be 74%; in assay [7], 92%; in assay [8], 75%; in [9], 83%.

In the case of `COc1cc2ncc(-c3ccccc3)nc2cc1OC`, the residual activity in assay [1] came out at 78%; in [2], 83%; in assay [4] it was 52%; in assay [6] it was 92%; in assay [9], 124%.

As to `CC(=O)c1ccc(N2CCOCC2)cc1O`, the residual activity in assay [1] stood at 89%; in assay [2] it was 100%; in assay [3] it was 75%; in assay [4] it was 74%; in assay [5] it was 112%; in assay [6] it was 97%. Further, the results for the residual activity in assay [7] and in [8] were 112% and 130%, respectively.

As to `Cc1cncc2cccc(S(=O)(=O)N3CCCN(C(=O)CN)C[C@H]3C)c12`, the residual activity worked out at 85% in assay [1]; 90% in assay [2]; 66% in assay [3]; 35% in assay [4]; 126% in assay [5]; 94% in [6].
